Assay [1] is described as follows: P. berghei load reduction in hepatocytes – cell-based, HepG2, luciferase luminescence, HepG2 viability, primary screen (AID 624349; in the data active = parasite load remaining mostly below about 12%, no sharp cut-off; inactive = mostly above about 10%;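 also: 100% = mean of DMSO negative control wells on the same plate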). Particulars: P. berghei liver stage in HepG2, luciferase luminescence, concentration not given here; parasite load remaining: stronger effect = lower value; viability: measured here: HepG2 viability without parasites.
Assay [2] in a line: signal quenchers or enhancers, Cy5 substrate/SSB – biochemical, NIH Clinical Collection, E. coli SSB, artefact control for HCV NS3 helicase inhibitor project (AID 743268; call rule not given here). Particulars: Cy5-oligo bound E. coli SSB, fluorescence interference.
Assay [3] concerns Hepatitis C virus NS3 helicase. Briefly: blockers of NS3h binding to DNA – biochemical, fluorescence polarization, NIH Clinical Collection, primary screen (AID 743270; call rule not given here). Particulars: NS3 helicase binding to Cy5-dT15 DNA, stronger effect = higher value, concentration not given here.
The target of assay [4] is Single-stranded DNA-binding protein (Escherichia coli (strain K12)) (UniProt P0AGE0). Briefly: SSB-ssDNA binding inhibitors – biochemical, fluorescence polarization, NIH Clinical Collection, counter-screen for HCV NS3 helicase inhibitor project (AID 743271; in the data active = inhibition above about 28%). Particulars: E. coli SSB-DNA binding, stronger effect = higher value, concentration not given here.
Assay [5] can be described thus: compounds distorting NS3 helicase fluorescence signal – biochemical, NIH Clinical Collection, artefact control for HCV NS3 helicase inhibitor project (AID 743272; call rule not given here;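 also: HCV NS3 helicase with a Cy5 labelled single stranded DNA probe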). Particulars: fluorescence interference counterscreen, HCV NS3 helicase assay; stronger effect = lower value.
Assay [6] in a line: modulation of C. elegans fzo-1 (AID 1259413; call rule not given here;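 also: fzo-1 mutant C. elegans worms in liquid wells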). Particulars: C. elegans fzo-1 modulator screen, mean read-out; stronger effect = higher value.
Assay [7] can be described thus: MELAS cybrid and Rieske KO viability enhancers – cell-based, MELAS cybrids, Rieske KO mouse fibroblasts, CellTiter-Glo, primary screen (AID 1508586;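 active = mean z-score across replicates of 1.96 or higher in either the MELAS or the Rieske mutant cell line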;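 also: z relative to plate mean and SD of compound and empty wells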). Particulars: low glucose.
Assay [8] in a line: galactose survival enhancers in mitochondrial complex I cybrids – cell-based, galactose medium, ATP luminescence, primary screen (AID 1645843;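 active = z-score of at least 1.8 in each of two replicates, scored against plate mean and spread of sample wells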;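 also: positive z means more ATP and so rescue of galactose-driven cybrid death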). Particulars: complex I mutant cybrid cells, 72 h, stronger effect = higher value.
Assay [9] deals with F380Y. Briefly: BK channel mutant inhibitors and activators – cell-based, U2OS BacMam, thallium flux, beta subunits, selectivity assay, profiling panel (AID 1259406).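 Also: initial slope of Thallos dye fluorescence rise after thallium is added; log ratio against the mean of 0.3% DMSO vehicle wells on the same plate.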 Particulars: U2OS BacMam BK variants, at 30 µM.
Assay [10] relates to F380Y/beta1. Described as above. Particulars: U2OS BacMam BK variants, at 30 µM.
Assay [11] relates to F380Y/beta2Delta. Described as above. Particulars: U2OS BacMam BK variants, at 30 µM.
The test system of assay [12] is F380Y/beta4. The assay is described as above. Particulars: U2OS BacMam BK variants, at 30 µM.
In assay [13] the target is Calcium-activated potassium channel subunit alpha-1 (Homo sapiens) + Leucine-rich repeat-containing protein 26 (Homo sapiens) (UniProt Q12791+Q2I0M4). The description is as above. Particulars: U2OS BacMam BK variants, F380Y/Slo1WT/gamma1, at 30 µM.
For assay [14], the system named is R275C. The assay is described as above. Particulars: U2OS BacMam BK variants, at 30 µM.
Assay [15] relates to R275C/beta1. The assay is described as above. Particulars: U2OS BacMam BK variants, at 30 µM.
Assay [16] has as its system R275C/beta2Delta. The description is as above. Particulars: U2OS BacMam BK variants, at 30 µM.
Assay [17] concerns R275C/beta4. The description is as above. Particulars: U2OS BacMam BK variants, at 30 µM.
In assay [18] the test system is R275C/Slo1WT/beta2. Described as above. Particulars: U2OS BacMam BK variants, at 30 µM.
Assay [19] has as its system Neuropilin-2 / VEGF-C interaction (human). Briefly: small molecules blocking Neuropilin-2/VEGF-C interaction – biochemical, microplate binding format, z-score (AID 743281; call rule not given here). Particulars: microplate NRP2/VEGF-C binding assay; stronger effect = lower value.

Each structure is given as a SMILES string. Several values for one entry are separate records, joined by “and”; a condition that tells them apart may be missing. Identical values can stand only once. Activity calls are given as the source filed them.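 The calls were made as follows, unless noted: active = thallium flux through the channel raised or lowered by more than 3 SD from vehicle-only wells, actives on both sides; inactive = the rest.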

Four molecules from PubChem BioAssay can be followed below.

Sequence of Calcium-activated potassium channel subunit alpha-1 (Homo sapiens) + Leucine-rich repeat-containing protein 26 (Homo sapiens) (Q2I0M4 whole entry, looked up, one chain of several): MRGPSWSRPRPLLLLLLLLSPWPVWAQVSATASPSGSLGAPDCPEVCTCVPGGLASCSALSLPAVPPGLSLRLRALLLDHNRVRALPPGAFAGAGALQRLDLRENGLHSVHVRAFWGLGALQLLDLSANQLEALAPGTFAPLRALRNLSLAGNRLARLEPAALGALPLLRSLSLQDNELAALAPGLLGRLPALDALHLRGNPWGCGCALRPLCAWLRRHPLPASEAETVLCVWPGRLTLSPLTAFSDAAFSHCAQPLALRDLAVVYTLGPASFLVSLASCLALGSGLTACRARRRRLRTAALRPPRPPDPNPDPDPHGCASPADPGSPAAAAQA

With `CN1C2CCC1CC(OC(c1ccccc1)c1ccccc1)C2` (centres undefined), the parasite load remaining in assay [1] is 25.8% (inactive) and 92.2% (inactive) and 42.8% (inactive). In addition, the viability in assay [1] is 81.7% and 71.5% and 99.9%. Further, the fluorescence ratio is 1.04 (inactive) in assay [2] and 1.01 (inactive) in assay [5]. For the same molecule, the inhibition is -5.91% (inactive) in assay [3] and -4.29% (inactive) in [4]. In addition, the mean signal in assay [6] is 197 (inactive). Moreover, the z-score was -0.325 (inactive) in [7] (MELAS cybrid survival, CellTiter-Glo 48 h, stronger effect = higher value); -0.171 in assay [7] (Rieske KO mouse fibroblast survival, CellTiter-Glo 72 h); -0.84 (inactive) and -0.76 (inactive) in [8]. The log fold change Tl+ flux is 0.117 (active) in assay [9]; 0.0778 (inactive) in assay [10]; 0.124 (active) in assay [11]; 0.212 (active) in [12]; 0.00637 (inactive) in [13]; -0.0804 (inactive) in [14]. The log fold change Tl+ flux was 0.237 (active) in assay [15], 0.0793 (inactive) in [16], 0.252 (active) in assay [17] and 0.0196 (inactive) in assay [18].
`O=c1cnn([C@@H]2O[C@H](CO)[C@@H](O)[C@H]2O)c(=O)[nH]1`: the parasite load remaining in assay [1] is 51.8% (inactive). Also, the viability in assay [1] worked out at 79.3%. Further, the fluorescence ratio in [2] is 0.94 (inactive); in [5], 0.89 (inactive). Besides, the inhibition in assay [3] is -2.84% (inactive); in assay [4], -1.97% (inactive). The z-score in [19] is -0.659 (inactive). The mean signal in assay [6] is 301 (inactive). Moreover, the log fold change Tl+ flux in assay [9] was -0.0103 (inactive); in [10] it was 0.0132 (inactive); in assay [11] it was -0.027 (inactive); in assay [12] it was 0.00308 (inactive); in assay [13], -0.026 (inactive); in assay [14], 0.00432 (inactive). Further, the log fold change Tl+ flux in assay [15] was -0.00973 (inactive); in assay [16], -0.0295 (inactive); in assay [17], -0.0439 (inactive); in [18], -0.0257 (inactive).
On to `CC1(C)C[C@@H]1C(=O)N/C(=C\CCCCSC[C@H](N)C(=O)O)C(=O)O`, for which the parasite load remaining in assay [1] was 86.6% (inactive). In [1], this molecule displayed a viability of 71.9%. Moreover, the fluorescence ratio is 1.03 (inactive) in [2] and 1.01 (inactive) in assay [5]. In addition, the inhibition in assay [3] was 0.4% (inactive); in assay [4], -0.1% (inactive). Further, in [19], the z-score was -0.458 (inactive). Also, the mean signal in [6] is 226 (inactive). Also, the log fold change Tl+ flux was 0.00013 (inactive) in [9]; 0.0415 (inactive) in [10]; 0.0097 (inactive) in assay [11]; -0.0167 (inactive) in assay [12]; -0.0144 (inactive) in [13]; -0.0675 (inactive) in assay [14]. The log fold change Tl+ flux in assay [15] is 0.00997 (inactive); in [16], 0.0368 (inactive); in assay [17], 0.0142 (inactive); in assay [18] it was 0.00806 (inactive).
With `CC(=O)[C@@]1(O)CC[C@H]2[C@@H]3C[C@H](C)C4=CC(=O)CC[C@]4(C)[C@H]3CC[C@@]21C`, the parasite load remaining in assay [1] was 37.7% (inactive). For the same molecule, in [1], the viability turned out to be 68%. The fluorescence ratio in assay [2] was 0.96 (inactive); in assay [5] it was 0.95 (inactive). Further, the results for the inhibition in [3] and in [4] were -0.22% (inactive) and -0.39% (inactive), respectively. In addition, the z-score in assay [19] was -0.215 (inactive). Further, in assay [6], the mean signal is 243 (inactive). In addition, the log fold change Tl+ flux in [9] is 0.0243 (inactive); in [10], 0.0476 (inactive); in assay [11], 0.0349 (inactive); in assay [12] it was -0.018 (inactive); in assay [13] it was 0.00484 (inactive); in assay [14], -0.0195 (inactive). For the same molecule, the log fold change Tl+ flux in [15] is 0.0286 (inactive); in assay [16] it was -0.00744 (inactive); in assay [17], 0.0101 (inactive); in assay [18] it was -0.0331 (inactive).
